Molecules are shown by their SMILES. “And” between values parts separate entries of the source, which are not always exact repeats. Identical values can stand only once. Records with an inconclusive call do not appear. The source made the active and inactive calls. Calls follow the shape of the dose curve; as a rule, active = well fitted inhibition curve with a large enough effect; inconclusive = small, poorly fitted or top-dose-only effect, or effect the other way; inactive = flat fitted curve, though single readings scatter.

The source of these data is PubChem BioAssay AID2669 (National Center for Advancing Translational Sciences (NCATS), 2010).

A short description of the experiment: qHTS Assay Multiplex Screening to Identify Dual Action Probes in a Cell Model of Huntington: Cytoprotection (Protease relase). The following applies: PC12 HttQ103 cells, Cytotox-Glo protease release, 40 h; series mostly up to 46.1 µM. A digest of the protocol: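 Inducible PC12 line expressing HTT exon 1 (Q103)-GFP, induced with 100 nM tebufenozide (final) and treated with compounds. Cytoprotection read as released protease activity by Cytotox-Glo luminescence.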
(Quantitative high-throughput screening tests each substance at several concentrations.)
With `C[C@]12CC[C@@H]3c4ccc(OC(=O)c5ccccc5)cc4CC[C@H]3[C@@H]1CC[C@@H]2O`, the Potency result was “inactive”.

`CC(=O)Oc1cccc(C(=O)O)c1OC(C)=O`: the Potency entry is “inactive”.

Take `Cn1nnnc1Sc1ncnc2scc(I)c12`: the Potency is 11.2 µM (active).

On to `O=C(O)CCN1C(=O)/C(=C\c2ccc(-c3nc4ccccc4s3)o2)SC1=S`, for which the Potency was 5.62 µM (active).

On to `Cn1nnnc1Sc1ncnc2scc(-c3ccsc3)c12`, for which the Potency is 7.94 µM (active).

As to `CC(=O)OCC1=C(C(=O)O)N2C(=O)[C@@H](NC(=O)Cc3cccs3)[C@H]2SC1`, the Potency entry was “inactive”.

Consider `COC(=O)c1ccc(NC(=O)CN2C(=O)CSC2=O)cc1`, for which the Potency result is “inactive”.

On to `Cc1cc(C)n(S(=O)(=O)/C=C/c2ccccc2)n1`, for which the Potency result is “inactive”.

For `Cn1nnnc1Sc1ncnc2scc(-c3ccc(C(=O)OC(C)(C)C)cc3)c12`, the Potency was 14.1 µM (active).

Turning to `Oc1ccc(/C=C/c2cc(O)cc(O)c2)cc1`, the Potency was 2.24 µM (active).

As to `CCOC(=O)N1CCN(C(=O)CSCC(=O)Nc2nc(-c3ccc(-c4ccccc4)cc3)cs2)CC1`, the Potency is 3.16 µM (active).

As to `Cn1nnnc1Sc1ncnc2scc(-c3ccc([N+](=O)[O-])cc3)c12`, the Potency is 8.91 µM (active).

For `CN(C)CCCSc1ccccc1NC(=O)/C=C\c1ccccc1`, the Potency is 6.31 µM (active).

Consider `Fc1ccc(N2CCN(c3ncnc4nc[nH]c34)CC2)cc1`, for which the Potency was 4.47 µM (active).

On to `COc1c(F)c(F)c(C(=O)Nc2ccc3oc(-c4ccncc4)nc3c2)c(F)c1F`, for which the Potency entry was “inactive”.

For the compound `Cc1ccc(-n2ncc(Br)c(Br)c2=O)cc1`, the Potency is 12.6 µM (active).

On to `CC(=O)c1cccc(-c2csc3ncnc(Sc4nnnn4C)c23)c1`, for which the Potency was 7.08 µM (active).

On to `COc1ccc2cc3cc(C(=O)NCc4ccco4)oc3nc2c1`, for which the Potency was 1 µM (active).

In the case of `Cn1nnnc1Sc1ncnc2scc(-c3ccccc3Cl)c12`, the Potency was 15.8 µM (active).

Consider `Cn1nnnc1Sc1ncnc2scc(-c3ccccc3)c12`, for which the Potency is 2.82 µM (active) and 7.94 µM (active).

With `Cn1nnnc1Sc1ncnc2scc(-c3ccc(C#N)cc3)c12`, the Potency was 8.91 µM (active).

Take `O=C(CN1CCN(c2ccccn2)CC1)NC1CCCC1`: the Potency entry was “inactive”.

For the compound `Fc1cccc(Cl)c1Cn1nnc2c(-n3ccnc3)ncnc21`, the Potency entry was “inactive”.

`CCc1nc(SCC(=O)N2CCCC2)c2ccccc2n1`: the Potency entry is “inactive”.

As for `Cn1nnnc1Sc1ncnc2scc(-c3ccccc3F)c12`, the Potency was 12.6 µM (active).

`O=C(Nc1cccnc1)Nc1ccccc1Cl`: the Potency was 3.16 µM (active).

In the case of `Cn1nnnc1Sc1ncnc2scc(-c3cccc(C(F)(F)F)c3)c12`, the Potency was 14.1 µM (active).

For the compound `N#Cc1c(C(F)(F)F)cc(-c2ccc(Cl)cc2)[nH]c1=O`, the Potency is 4.47 µM (active).

In the case of `COc1cccc(C(=O)Nc2ccc(F)c(F)c2F)c1`, the Potency was 7.08 µM (active).
